# Measurements reported in ChEMBL document CHEMBL2218924, “A broad activity screen in support of a chemogenomic map for kinase signalling research and drug discovery” (Biochem J, 2013).
# What was measured:
# [1] = target: T1, Serine/threonine-protein kinase TBK1 (Homo sapiens) (UniProt Q9UHD2); conditions: at 10 µM
# T1 sequence (whole entry): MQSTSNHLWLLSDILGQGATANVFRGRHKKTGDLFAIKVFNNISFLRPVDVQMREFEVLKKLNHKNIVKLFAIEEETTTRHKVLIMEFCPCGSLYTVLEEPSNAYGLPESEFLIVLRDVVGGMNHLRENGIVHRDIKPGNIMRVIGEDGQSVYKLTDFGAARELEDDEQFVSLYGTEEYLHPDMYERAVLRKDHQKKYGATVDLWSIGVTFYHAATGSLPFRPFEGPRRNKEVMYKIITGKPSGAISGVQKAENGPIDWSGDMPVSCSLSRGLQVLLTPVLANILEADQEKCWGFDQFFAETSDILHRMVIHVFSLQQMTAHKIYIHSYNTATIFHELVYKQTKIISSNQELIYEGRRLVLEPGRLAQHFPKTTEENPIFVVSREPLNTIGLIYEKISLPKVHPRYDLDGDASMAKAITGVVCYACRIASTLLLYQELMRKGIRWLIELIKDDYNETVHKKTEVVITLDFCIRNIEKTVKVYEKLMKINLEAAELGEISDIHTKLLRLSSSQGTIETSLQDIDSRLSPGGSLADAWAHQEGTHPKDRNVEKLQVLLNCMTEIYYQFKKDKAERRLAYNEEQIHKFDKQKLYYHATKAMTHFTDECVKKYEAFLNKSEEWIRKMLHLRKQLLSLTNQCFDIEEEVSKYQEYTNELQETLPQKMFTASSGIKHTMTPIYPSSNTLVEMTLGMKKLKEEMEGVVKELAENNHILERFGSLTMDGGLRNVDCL
# [2] = target: T2, TGF-beta receptor type-1 (Homo sapiens) (UniProt P36897); conditions: at 1 µM
# T2 sequence (whole entry): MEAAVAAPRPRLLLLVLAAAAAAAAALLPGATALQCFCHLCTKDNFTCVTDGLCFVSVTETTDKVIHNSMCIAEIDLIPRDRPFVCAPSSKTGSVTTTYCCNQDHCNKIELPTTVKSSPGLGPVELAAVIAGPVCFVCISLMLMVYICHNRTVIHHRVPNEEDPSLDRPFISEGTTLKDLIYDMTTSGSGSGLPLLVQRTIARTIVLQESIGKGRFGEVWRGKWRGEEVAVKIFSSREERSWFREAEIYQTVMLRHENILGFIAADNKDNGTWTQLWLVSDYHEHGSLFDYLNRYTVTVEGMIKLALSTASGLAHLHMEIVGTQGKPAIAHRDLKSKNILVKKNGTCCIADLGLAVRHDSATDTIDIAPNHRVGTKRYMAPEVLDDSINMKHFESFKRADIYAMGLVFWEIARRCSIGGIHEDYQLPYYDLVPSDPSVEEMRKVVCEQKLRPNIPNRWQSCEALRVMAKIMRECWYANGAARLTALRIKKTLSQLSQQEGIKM
# [3] = target: T2, TGF-beta receptor type-1 (Homo sapiens); conditions: at 10 µM
# [4] = target: Insulin-like growth factor 1 receptor (Homo sapiens) (UniProt P08069); conditions: at 1 µM
# Chain of Insulin-like growth factor 1 receptor (Homo sapiens) (P08069 31-736 limits assumed): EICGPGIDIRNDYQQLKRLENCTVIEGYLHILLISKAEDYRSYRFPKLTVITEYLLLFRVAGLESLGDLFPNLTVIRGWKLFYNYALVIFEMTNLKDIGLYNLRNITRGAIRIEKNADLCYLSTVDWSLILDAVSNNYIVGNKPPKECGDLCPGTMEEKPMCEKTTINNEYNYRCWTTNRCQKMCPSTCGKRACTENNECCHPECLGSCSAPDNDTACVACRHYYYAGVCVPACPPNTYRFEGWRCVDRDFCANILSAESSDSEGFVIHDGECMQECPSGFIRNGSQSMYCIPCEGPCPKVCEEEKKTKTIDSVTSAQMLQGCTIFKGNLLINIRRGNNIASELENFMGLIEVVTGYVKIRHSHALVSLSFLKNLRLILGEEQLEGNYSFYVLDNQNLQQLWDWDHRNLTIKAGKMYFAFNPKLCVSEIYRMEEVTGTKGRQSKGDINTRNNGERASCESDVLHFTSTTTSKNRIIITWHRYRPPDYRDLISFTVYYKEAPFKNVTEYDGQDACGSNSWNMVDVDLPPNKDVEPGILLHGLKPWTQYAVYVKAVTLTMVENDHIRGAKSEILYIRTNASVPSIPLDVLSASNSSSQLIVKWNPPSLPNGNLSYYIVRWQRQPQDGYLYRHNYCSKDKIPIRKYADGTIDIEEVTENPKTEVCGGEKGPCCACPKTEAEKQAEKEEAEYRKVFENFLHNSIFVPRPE
# Chain of Insulin-like growth factor 1 receptor (Homo sapiens) (P08069 741-1367 limits assumed): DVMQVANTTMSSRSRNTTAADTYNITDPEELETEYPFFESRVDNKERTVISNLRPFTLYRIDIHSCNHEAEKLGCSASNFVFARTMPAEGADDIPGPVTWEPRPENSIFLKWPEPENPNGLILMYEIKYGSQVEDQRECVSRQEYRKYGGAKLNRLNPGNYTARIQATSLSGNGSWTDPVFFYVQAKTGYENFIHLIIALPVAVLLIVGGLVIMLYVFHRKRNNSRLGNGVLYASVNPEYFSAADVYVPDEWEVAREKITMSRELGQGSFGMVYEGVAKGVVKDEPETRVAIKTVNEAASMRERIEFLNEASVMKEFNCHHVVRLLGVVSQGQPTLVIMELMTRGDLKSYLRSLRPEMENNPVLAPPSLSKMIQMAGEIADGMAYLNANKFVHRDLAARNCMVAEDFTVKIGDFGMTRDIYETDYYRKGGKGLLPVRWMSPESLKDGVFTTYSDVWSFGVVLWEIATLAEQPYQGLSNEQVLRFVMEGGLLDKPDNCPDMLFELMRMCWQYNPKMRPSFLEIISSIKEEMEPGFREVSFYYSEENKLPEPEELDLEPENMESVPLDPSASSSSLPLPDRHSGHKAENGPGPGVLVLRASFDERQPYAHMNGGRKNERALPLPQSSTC
# [5] = target: Insulin-like growth factor 1 receptor (Homo sapiens) (UniProt P08069); conditions: at 10 µM
# [6] = target: T3, Inhibitor of nuclear factor kappa-B kinase subunit alpha (Homo sapiens) (UniProt O15111); conditions: at 1 µM
# T3 sequence (whole entry): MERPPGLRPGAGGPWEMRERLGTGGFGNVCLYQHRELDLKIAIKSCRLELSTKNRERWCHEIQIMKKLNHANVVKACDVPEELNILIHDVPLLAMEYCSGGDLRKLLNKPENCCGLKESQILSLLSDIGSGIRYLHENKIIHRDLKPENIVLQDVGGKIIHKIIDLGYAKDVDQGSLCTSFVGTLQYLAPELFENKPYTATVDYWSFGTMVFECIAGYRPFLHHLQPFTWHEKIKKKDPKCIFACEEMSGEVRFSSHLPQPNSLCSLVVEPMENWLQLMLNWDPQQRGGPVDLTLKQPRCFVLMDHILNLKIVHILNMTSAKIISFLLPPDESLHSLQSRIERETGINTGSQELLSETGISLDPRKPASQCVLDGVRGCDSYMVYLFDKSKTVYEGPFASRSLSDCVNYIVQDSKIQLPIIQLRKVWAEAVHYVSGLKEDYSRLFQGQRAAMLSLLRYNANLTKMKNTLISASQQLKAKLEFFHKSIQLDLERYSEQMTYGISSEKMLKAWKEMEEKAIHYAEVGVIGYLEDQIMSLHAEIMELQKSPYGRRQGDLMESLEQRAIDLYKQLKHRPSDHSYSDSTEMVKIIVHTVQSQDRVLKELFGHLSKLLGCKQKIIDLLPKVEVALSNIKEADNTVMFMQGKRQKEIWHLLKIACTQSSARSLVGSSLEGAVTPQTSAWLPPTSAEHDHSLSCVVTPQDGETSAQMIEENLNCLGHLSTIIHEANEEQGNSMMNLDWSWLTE
# [7] = target: T3, Inhibitor of nuclear factor kappa-B kinase subunit alpha (Homo sapiens); conditions: at 10 µM
# [8] = target: T4, Inhibitor of nuclear factor kappa-B kinase subunit beta (Homo sapiens) (UniProt O14920); conditions: at 1 µM
# T4 sequence (whole entry): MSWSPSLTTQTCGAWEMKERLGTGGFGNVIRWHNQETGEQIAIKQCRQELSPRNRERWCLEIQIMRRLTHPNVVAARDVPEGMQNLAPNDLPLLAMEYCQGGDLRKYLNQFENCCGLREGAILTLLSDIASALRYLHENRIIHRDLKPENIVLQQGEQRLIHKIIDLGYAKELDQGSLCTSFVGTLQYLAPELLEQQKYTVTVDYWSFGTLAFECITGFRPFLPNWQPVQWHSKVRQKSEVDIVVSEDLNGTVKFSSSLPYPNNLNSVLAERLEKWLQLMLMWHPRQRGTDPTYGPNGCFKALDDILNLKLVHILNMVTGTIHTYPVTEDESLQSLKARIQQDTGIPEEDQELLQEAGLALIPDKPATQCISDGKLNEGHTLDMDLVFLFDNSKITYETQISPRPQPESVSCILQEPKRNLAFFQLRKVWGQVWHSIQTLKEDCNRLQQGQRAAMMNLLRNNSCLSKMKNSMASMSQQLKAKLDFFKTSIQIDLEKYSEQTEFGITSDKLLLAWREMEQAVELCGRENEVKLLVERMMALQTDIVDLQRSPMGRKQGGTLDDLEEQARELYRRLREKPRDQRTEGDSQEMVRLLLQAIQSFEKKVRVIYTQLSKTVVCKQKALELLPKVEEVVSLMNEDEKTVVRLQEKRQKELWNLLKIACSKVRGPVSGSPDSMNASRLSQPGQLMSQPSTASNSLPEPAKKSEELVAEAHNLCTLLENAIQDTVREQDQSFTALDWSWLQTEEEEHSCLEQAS
# [9] = target: T4, Inhibitor of nuclear factor kappa-B kinase subunit beta (Homo sapiens); conditions: at 10 µM
# [10] = target: Insulin receptor (Homo sapiens) (UniProt P06213); conditions: at 1 µM
# Chain of Insulin receptor (Homo sapiens) (P06213 28-758 limits assumed): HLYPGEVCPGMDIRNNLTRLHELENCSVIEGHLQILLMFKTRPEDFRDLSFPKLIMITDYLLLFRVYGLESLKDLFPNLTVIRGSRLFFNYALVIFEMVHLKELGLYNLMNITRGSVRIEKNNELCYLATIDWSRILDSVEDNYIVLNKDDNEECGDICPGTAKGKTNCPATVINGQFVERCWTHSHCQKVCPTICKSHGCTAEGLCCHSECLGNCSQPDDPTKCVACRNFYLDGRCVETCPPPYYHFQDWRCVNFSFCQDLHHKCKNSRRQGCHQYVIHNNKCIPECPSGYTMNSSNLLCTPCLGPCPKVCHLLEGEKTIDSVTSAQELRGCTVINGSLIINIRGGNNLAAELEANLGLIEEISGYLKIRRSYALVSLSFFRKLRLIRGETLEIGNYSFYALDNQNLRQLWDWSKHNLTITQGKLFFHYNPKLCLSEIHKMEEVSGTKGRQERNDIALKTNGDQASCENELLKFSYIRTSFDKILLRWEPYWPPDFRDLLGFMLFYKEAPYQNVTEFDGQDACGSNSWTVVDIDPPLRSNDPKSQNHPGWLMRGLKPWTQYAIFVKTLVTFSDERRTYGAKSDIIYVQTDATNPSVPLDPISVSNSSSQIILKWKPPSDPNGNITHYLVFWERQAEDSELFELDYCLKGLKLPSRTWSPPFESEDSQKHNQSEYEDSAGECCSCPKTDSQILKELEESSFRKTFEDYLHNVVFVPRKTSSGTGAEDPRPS
# Chain of Insulin receptor (Homo sapiens) (P06213 763-1382 limits assumed): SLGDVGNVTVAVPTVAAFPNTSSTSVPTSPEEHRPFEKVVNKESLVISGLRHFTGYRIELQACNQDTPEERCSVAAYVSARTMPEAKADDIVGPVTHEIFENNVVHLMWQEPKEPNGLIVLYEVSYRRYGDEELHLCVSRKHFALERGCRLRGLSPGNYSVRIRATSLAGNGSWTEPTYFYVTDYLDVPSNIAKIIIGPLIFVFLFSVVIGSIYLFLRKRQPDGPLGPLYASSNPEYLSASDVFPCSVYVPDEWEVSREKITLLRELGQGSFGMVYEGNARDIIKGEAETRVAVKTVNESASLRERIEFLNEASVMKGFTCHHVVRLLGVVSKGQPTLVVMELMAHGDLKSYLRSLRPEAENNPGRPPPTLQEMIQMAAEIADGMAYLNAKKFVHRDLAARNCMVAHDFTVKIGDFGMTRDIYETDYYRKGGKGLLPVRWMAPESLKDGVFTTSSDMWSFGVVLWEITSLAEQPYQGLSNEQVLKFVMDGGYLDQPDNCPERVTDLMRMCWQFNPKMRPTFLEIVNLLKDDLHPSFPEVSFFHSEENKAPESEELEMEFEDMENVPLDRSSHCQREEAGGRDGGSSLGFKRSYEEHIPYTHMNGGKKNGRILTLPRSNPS
compound,measurement,setting,value
O=C1NC(=O)/C(=C\c2ccc3nccnc3c2)S1,residual activity,[1],27%
same,residual activity,[2],92%
same,residual activity,[3],75%
same,residual activity,[4],105%
same,residual activity,[5],89%
same,residual activity,[6],100%
same,residual activity,[7],54%
same,residual activity,[8],102%
same,residual activity,[9],69%
same,residual activity,[10],107%
